Screen size: about 53,000 sequences; about 3,700 (7%) were called active. The entries come from a sample that favours actives as a whole. A number with no mark means an inactive call.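 The calls were made as follows: active = gene knockdowns whose robust z-score for IL-1 alpha signal is at least 2 or at most -2, so actives lie on both sides; inactive = the rest.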

The assay in a line: Components of the Cytosolic LPS Sensing Pathway: Gene Identification via Genome-wide siRNA Screen. As to conditions: RAW264.7 macrophages, IL-1a HTRF, actives lie on both sides, screened at 100 nM (by protocol), cells primed 5 h with Pam3CSK4 first. The text has this: Non-canonical inflammasome activation by cytosolic LPS is a critical component of the host response to Gram-negative bacterial infection, however we lack a comprehensive understanding of the cellular processes that control this pathway. Here we describe a genome-wide siRNA screen to identify genes regulating the mouse macrophage IL-1 alpha response to cytosolic LPS.
RAW264.7 cells were maintained in complete DMEM media, comprising DMEM with 4.5 g/L glucose, 10% FBS (Gemini Bio-Products, West Sacramento, CA), 2 mM Glutamine (Lonza) and 20 mM HEPES (Lonza), hereafter complete DMEM.
The RNAi screen was conducted in 384-well format using the Ambion Silencer Mouse Genome siRNA Library (#4391425), which consists of three unique, nonoverlapping, nonpooled siRNAs for each of 17,000 gene targets. siRNA reagents ([…]) were stamped into 384-well white flat-bottom microplates (Corning, 3570) using a Velocity11 VPrep liquid handling system (Agilent) integrated into a BioCel robotic platform (Agilent) in columns 1-22, leaving columns 23-24 empty for negative (Ambion, Negative control #1) and positive (mouse Casp4) controls, respectively. The median value of each plate's negative control column was used to normalize sample wells, and the positive control was used to assess transfection efficiency and assay performance.
Lipofectamine RNAiMAX Transfection Reagent ([…]; Invitrogen) was added in […] serum-free, antibiotic-free media to plate wells using a Thermo Scientific Matrix WellMate and Microplate Stacker. Plates were incubated for 45 min at room temperature to allow for the sufficient formation of siRNA-lipid complexes. Cells were seeded at a density of 1x10^4 cells per well in 20 microL media containing 20% (vol/vol) FBS without antibiotics. The final concentration of siRNA in each well was 100 nM. Cells were cultured for 48h at 37 degrees C in 5% CO2 before addition of […] of TLR ligand Pam3CSK4 for 5 hours. The medium was then removed, replaced with […] growth media and cell were transfected with […] of LipidA and TransIT-TKO (Mirus) for 24 hour. At the end of the LipidA treatment, […] of supernatant was transferred to a 384 Greiner Bio-one non-binding low volume plate and […] of IL-1a HTRF reagent (Cisbio, 62MIL1APEH) was added and incubated at room temperature overnight. The plates were read on an EnVision plate reader (PerkinElmer). Cell viability was measured by adding 20ul Cell Titer Glo to the original plate and running a luminescence read on the EnVision. The quantified IL-1a signal for each siRNA gene-targeted well was divided by the median of the negative control wells and multiplied by 100 to achieve a negative control normalized value for each well/siRNA. This normalized value was then used to generate a robust z-score by first taking the log of each value and then by subtracting the median and dividing by the […].
(TR-FRET usually uses a lanthanide donor and a delayed reading to cut background.)
Consider GGUAUAUGGUGGGAACUUUTT against Bnipl, for which the z-score was 2.04 (active).

For the sequence CGGCCAUAUAAUUUUGAAUTT against Tbx20, the z-score was 0.233. The same measure for GCCAAGAUCCCACCAGUUATT against Neurl1b: 0.639. The same measure for CCGACUUCGUACAAUGACCTT against Slc1a6: 1.45; for GGACAUGACAUUUUUACGCTT against Cyp4f16: -1.26. The same measure for GGAAGGUGAAGCCAGUUUCTT against Traf3ip2: 2.02 (active); for CGGAGUGAAACUACUCAUUTT against Ckb: -0.773; for GAAGAUUGGAUUUAAAGCCTT against Olfr667: -0.891.

For GGCAUUUAAAACUCAUUGUTT against G6pdx, the z-score was -1.47.

In the case of “GGAAUGACAAGAUUAUUGUTT against Ercc3”, the z-score was 0.157. The same measure for GGAAAUCAUCUAUUCGGACTT against Klrc1: 2.62 (active).

GGGAAUAAUGUCUAGUUUGTT against Fam126a: the z-score is 0.215. As to “GGGUUUCACAGGCAAACAGTT against Suclg1”, the z-score is -0.904.

For the sequence “GCUCAUUCGUCCUCACAGUTT against Olfr312”, the z-score was -1.11.

GUGGAAAACAAGUGGCGGUTT against Cox7c: the z-score was 0.241.

Take GGAGCAACUACAAACAUCUTT against Acss2: the z-score was 2.35 (active). The same measure for GGCCAAGCUAUAAGAAAUGTT against Cntnap2: 0.201.

As to CGAUUACAUCCUUUUUGACTT against Gpn3, the z-score is -0.228. The same measure for GCACUUUAAUCUGGCUACCTT against Dnmt3b: -0.78; for CCAUUCUCAGGCAAAUACUTT against Pid1: 2.11 (active). As for GGGAAAACCGAAUAAAGAUTT against Ren2, the z-score was -1.51. The same measure for GGCUUCAUUUACUGUAACGTT against Flrt3: -0.12; for CCAUGUCUUGAACUUGGAUTT against Tsks: 0.793; for GGAGUUUAAGAAGACGCACTT against Slc26a3: 1.62.

On to GCCAGGAAUCACAAGAGCUTT against Mtg1, for which the z-score was 0.571. The same measure for GCUGUGUGGACAAAGUCUGTT against Clec4b1: -0.398; for GCUAGCCAGUGCAUUCACATT against Srp68: -2.96 (active). The same measure for GGGUUCAAGAUAUCAAGUATT against 4933434E20Rik: 1.23; for CCUGGGAGCCUAUUAUUCUTT against Ndufb10: -0.032; for GGAACACUCCAGUUUGAAUTT against Thsd1: 1.09. The same measure for GGAAUAUGCUGCAAAAAUCTT against Camk2g: -1.58; for GGACGAAUUUCUUACAGUATT against Mterf4: 2.2 (active).

For the sequence GCAAGCAUGCUCAUAAAGATT against Cast, the z-score was -0.142. Take GCGAGUUCGGAAGAAGUAUTT against Ddx41: the z-score was -0.198.

As to GCCUGACAAUAGUCAUUUCTT against Olfr985, the z-score was -2.03 (active). The same measure for GGAAAGACCAUUCUGUAUUTT against Vps37d: -1.54; for GCAGUUUUAACUGGCCAUATT against Nr2f2: 1.7. The same measure for GGUUUUAGUAAACUUCCCATT against Fam76b: -0.692; for GGAACUUGAGGUUUUCUGGTT against Spag17: -1.89. For CGAGUUCAUCAAAAAGGAATT against Kansl1l, the z-score was 0.708. With GGAGAACAAAGAUUUCGUGTT against Lhfpl4, the z-score is -0.897. The same measure for GGUGUUCGAGAAGCUGAAGTT against Haus7: -0.371; for GGAACUGUUUCUCUUUCCUTT against Rad9a: -1.45.

In the case of GCUGAUAAAUCUGAACUACTT against Dhrs7, the z-score was 1.15.

Take GGUACUGGCAUGGUGACAATT against Mmp11: the z-score was -2.52 (active). The same measure for GGACUAUGCUGUCCAGAUCTT against Ntn1: -0.432; for CCGGAGUUGAAACCUAAAATT against Hmgn5: 0.524. The same measure for GGCUUAGCUUUUGUGAUUCTT against Olfr143: -1.24; for CCCAGAUGAACAAAUGACCTT against Tceanc: 0.582. The same measure for GGUGCCCACUAACUUAGAATT against Tbx21: 2.3 (active); for GGUACUUUAUAGGAACAGUTT against Zbtb41: -0.973. On to GGAACUUAGAAGUUUACAATT against Caml, for which the z-score was -0.0418. The same measure for GGACCUGAAUUCCACUCCUTT against Socs1: -0.147; for GGCUUCCAAAACAAAUCAATT against Rgn: 0.857; for CCUUCACCUGGCUAUUAGATT against Kif12: -0.14. Consider GGCUAUUGUACAACUUAUATT against Pafah1b2, for which the z-score is 2.1 (active). The same measure for GGAUGUGUGUGUCUCCUCATT against Prr9: -0.256; for GGCUUUCACCUUAAUUGAUTT against Fntb: -0.296; for GGAAUUCCAAGUCAUUAUUTT against B230340J04Rik: 0.664. Consider GGUGUUUUCUGUGCUGUGATT against Klhdc3, for which the z-score is -1.55.

Take GGUACAUGAUCAAUUUAGATT against Tspyl4: the z-score is 0.726. The same measure for GGAAUUUAAGGUGUUCACATT against Lcn3: -0.197. As for GCGGUGCCAAAGGUAUUAATT against Rad51ap1, the z-score was -0.0801. In the case of GGCACCAUCUACGACUAUGTT against Gpx5, the z-score is -0.649. The same measure for GGUUUUCAAAUGUCUAUCATT against Pithd1: 2.37 (active); for CCGGAAAACAAAAUUGCUATT against Obp1a: 0.492; for GGGUAACUAUUGGACUAACTT against Gabrq: -0.262.

As to GGAUAAUGAAGAAUGCCAATT against Abca4, the z-score was -0.533. The same measure for GGAUUAUCAGAAGUGUGUCTT against Mrps35: -0.117. The same measure for GGACAAGUGCCUCUCACCATT against Glis2: -3.25 (active); for GGUGGUUCUGGUGUACAGUTT against Nxf1: -1.98. The same measure for “CGAGGACUCAAUAGUAGCCTT against Proser3”: -0.678; for GCAUAACUCCCAUCCAUAGTT against Glra2: -0.622; for GGUGCAUUAUAAGAAUCGCTT against Fhl1: 0.144. Consider CGAAGGGAAGCAAAAUACATT against Bend5, for which the z-score is 2.11 (active). The same measure for GCCAUCGCUAACUUACGGATT against Gdpd5: -1.81; for GGAAGAUGAGAAAAUUCCATT against Ccni: -0.44.

For the sequence GGACAUAGUCUGAGGCAAGTT against Ost4, the z-score was -1.34.

For CCCACUUCCGAUCCAAAGATT against Zfp593, the z-score is 0.936. The same measure for GGAUUUCAUCUGGUACCUGTT against Ceacam19: -0.0176; for GCUACUAUUGUGUUCUGAATT against Drd1: 2.24 (active). The same measure for “GGAAGAUCUGAAGUCAAUCTT against Mvk”: -1.08; for CGGGUAUCAUCGAUUAUGGTT against Tnfaip6: -0.356; for GGCAUUAACCUGAGAUGAUTT against Sprr2i: -1.42. The same measure for GCAAAUAGGGAGGUUCCUGTT against Ypel1: 1.47.

GGAGAAAUUCAAACAAGUATT against 4930503B20Rik: the z-score was 0.275. For GGCUCCUGUAAUGCUAACUTT against Zfp715, the z-score was -0.191. The same measure for CCUUUUAUAACUGCUCUCUTT against Jpt2: -1.01; for GGAGAACACUUUAAUGCUGTT against Ovch2: 0.00992; for CCAGUUCAGAGAUUAUCUUTT against Olfr826: -2.13 (active). The same measure for GGGCUUCUUUGCCACACUUTT against Rho: 0.761; for CCUCUGUCUGCUAAUAAGATT against R3hdm4: 1.01; for CCUACAGAUAGGUAUGUAGTT against Exo1: -2.07 (active). The same measure for GCAAUUACCAGUAUGCUACTT against Tbx19: 0.914; for GGAGACCUUAAAAGAACAUTT against Ccdc134: 0.775; for GCUCGUUGCAUAAAAAGAGTT against Creg2: -0.286. On to GACCUUCGUUAGCAUUACGTT against Pfn1, for which the z-score is 0.65. Regarding CCACACCUUCAAAGCGAGATT against L3mbtl4, the z-score was -0.104. As for GGGUCUUCAGUAUUAACACTT against Yae1d1, the z-score is 2.62 (active). The same measure for GCGGAUUCAGCUGAUGAUGTT against Sash1: -1.32. The same measure for GCACCUGGUGAAUUUUACCTT against Tmem106c: -0.85; for GGUUCUGAAAUGCAUGGAGTT against Rnf6: 1.76; for GGAGAGUACAGACACUGAGTT against Masp2: -0.22. The same measure for GUGCUUCUGAUCUCCUACATT against Olfr223: 1. In the case of CCUUUAUGAAUGAACAGGGTT against Cnot7, the z-score is -0.266.

As to GCUAGAAGCCUGACAUUUUTT against Tbca, the z-score was -0.538. The same measure for GCAGACUAAAAUCACGACATT against Ednra: 2.62 (active).
